Test results published in the supplement of paper PMC10849652.
Targets with a hit are over-represented here; the source holds about 8,800 in all. About 0.5% of all pairs of compound and target were hits.

Columns and labels:
Experiment in all cases: log2 fold change, soluble protein after heating vs DMSO (PISA); higher = thermal stabilisation; K562 lysate, 10 uM; active = over 0.2 and 3.5 SD of the protein, either way, in both replicates (recomputed)
[1] = compound: CN1CC[C@H](c2c(O)cc(O)c3c(=O)cc(-c4ccccc4Cl)oc23)[C@H](O)C1 [alvocidib]
In short: (§1)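 A 30 min treatment with 10 μM compound was applied to crude K562 extract at 1 mg/mL protein in PBS pH 7.4 with 1 mM MgCl2. Heating for 3 min spanned 48°C-58°C, after which aliquots were pooled, adjusted to 0.5% NP-40 at 4°C and spun at 21,000xg for 90 min. TMTpro 16plex LC-MS/MS of the supernatant, with channel sums equalised, gave values recorded as log-two fold change in thermal stability against solvent controls, from duplicates.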

[2] = compound: CN1CCc2c(c3ccccc3n2Cc2ccc(C(=O)NO)cc2)C1 [Tubastatin A]
In short: as §1

[3] = compound: CNC(=O)C1=CC=CC=C1NC2=NC(=NC=C2Cl)NC3=C(C=C(C=C3)N4CCOCC4)OC
In short: as §1

[4] = compound: CNC(=O)c1ccc(Nc2ncc(C(F)(F)F)c(NCc3nccnc3N(C)S(C)(=O)=O)n2)cc1 [defactinib]
In short: as §1

[5] = compound: CNc1nc(-c2ccc3c(N)n[nH]c3c2)cc(N2C[C@@H](C(=O)NC3CCCCC3)CC[C@H]2C)n1
In short: as §1

[6] = compound: COC(=O)N[C@@H](C)CNc1nccc(-c2cn(C(C)C)nc2-c2cc(Cl)cc(NS(C)(=O)=O)c2F)n1 [encorafenib]
In short: as §1

[7] = compound: COC(=O)[C@H](CCSC)NC(=O)C1=C(C=C(C=C1)NC[C@H](CS)N)C2=CC=CC=C2
In short: as §1

[8] = compound: COc1cc(Nc2ncc3c(n2)-c2ccc(Cl)cc2C(c2c(F)cccc2OC)=NC3)ccc1C(=O)O [alisertib]
In short: as §1

[9] = compound: COc1cc2nc(-c3cc(F)ccc3O)nc(N[C@@H]3CNC[C@H]3C(C)(C)O)c2cc1OC
In short: as §1

[10] = compound: COc1cc2ncnc(Nc3ccc(F)c(Cl)c3)c2cc1OCCCN1CCOCC1 [gefitinib]
In short: as §1

[11] = compound: CS(=O)(=O)CCNCc1ccc(-c2ccc3ncnc(Nc4ccc(OCc5cccc(F)c5)c(Cl)c4)c3c2)o1 [lapatinib]
In short: as §1

[12] = compound: CS(=O)(=O)N1CCN(Cc2cc3nc(-c4cccc5[nH]ncc45)nc(N4CCOCC4)c3s2)CC1 [pictilisib]
In short: as §1

[13] = compound: C[C@@H](Oc1cc(-c2cnn(C3CCNCC3)c2)cnc1N)c1c(Cl)ccc(F)c1Cl [crizotinib]
In short: as §1

[14] = compound: C[C@H](C1=CC=C(C=C1)C(=O)NC2=C3C=CNC3=NC=C2)N
In short: as §1

[15] = compound: C[C@H](Nc1ncnc2nc[nH]c12)c1cc2cccc(Cl)c2c(=O)n1-c1ccccc1 [duvelisib]
In short: as §1

[16] = compound: Cc1cc(Nc2cc(CN3CCOCC3)c3nc(C)c(Cc4ccc(Cl)cc4F)n3n2)n[nH]1 [gandotinib]
In short: as §1

[17] = compound: Cc1cc(Nc2cc(N3CCN(C)CC3)nc(Sc3ccc(NC(=O)C4CC4)cc3)n2)n[nH]1 [tozasertib]
In short: as §1

[18] = compound: Cc1ccc(-n2nc(C(C)(C)C)cc2NC(=O)Nc2ccc(OCCN3CCOCC3)c3ccccc23)cc1 [doramapimod]
In short: as §1

[19] = compound: Cc1ccc(NC(=O)c2ccc(CN3CC[C@H](N(C)C)C3)c(C(F)(F)F)c2)cc1Nc1nccc(-c2cncnc2)n1 [bafetinib]
In short: as §1

[20] = compound: Cc1cccc(CC(=O)N2CCc3c2ccc(-c2cn(C)c4ncnc(N)c24)c3F)n1
In short: as §1

Measured: log2 fold change

PRKACB isoform 2 (UniProt P22694)
inactive: [1] 0.006 | [2] 0.003 | [3] 0.011 | [4] 0.117 | [5] 0.118 | [6] -0.018 | [7] -0.05 | [8] 0 | [10] 0.006 | [11] -0.063 | [12] -0.042 | [13] -0.018 | [14] 0.141 | [15] 0.024 | [16] -0.071 | [17] -0.001 | [18] -0.023 | [19] -0.04 | [20] -0.131
active: [9] 0.51

PRKCSH (UniProt P14314)
Chain of UniProt P14314 (P14314 whole entry, looked up): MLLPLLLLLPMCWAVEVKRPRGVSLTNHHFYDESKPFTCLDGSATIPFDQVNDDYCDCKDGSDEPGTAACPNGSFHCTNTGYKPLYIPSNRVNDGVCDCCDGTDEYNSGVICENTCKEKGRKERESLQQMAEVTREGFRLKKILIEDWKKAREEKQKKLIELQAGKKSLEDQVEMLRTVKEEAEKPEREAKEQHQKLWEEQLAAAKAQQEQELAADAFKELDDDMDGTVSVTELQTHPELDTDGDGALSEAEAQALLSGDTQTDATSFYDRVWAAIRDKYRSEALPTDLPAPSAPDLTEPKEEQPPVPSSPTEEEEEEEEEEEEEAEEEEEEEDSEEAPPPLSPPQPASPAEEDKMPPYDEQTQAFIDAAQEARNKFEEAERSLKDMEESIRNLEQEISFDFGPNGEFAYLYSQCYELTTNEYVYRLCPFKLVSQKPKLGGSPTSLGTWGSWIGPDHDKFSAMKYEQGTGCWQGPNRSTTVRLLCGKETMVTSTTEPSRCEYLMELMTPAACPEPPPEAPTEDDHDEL
inactive: [1] 0.009 | [2] 0.039 | [3] -0.001 | [4] -0.014 | [5] -0.035 | [6] -0.003 | [7] -0.036 | [8] -0.006 | [9] 0.024 | [10] 0.024 | [11] -0.004 | [12] -0.004 | [13] 0.062 | [14] 0.046 | [15] 0.022 | [16] -0.023 | [17] 0.02 | [18] -0.042 | [19] 0.05 | [20] -0.088

PLXNB2 (UniProt O15031)
Chain of UniProt O15031 (O15031 whole entry, looked up): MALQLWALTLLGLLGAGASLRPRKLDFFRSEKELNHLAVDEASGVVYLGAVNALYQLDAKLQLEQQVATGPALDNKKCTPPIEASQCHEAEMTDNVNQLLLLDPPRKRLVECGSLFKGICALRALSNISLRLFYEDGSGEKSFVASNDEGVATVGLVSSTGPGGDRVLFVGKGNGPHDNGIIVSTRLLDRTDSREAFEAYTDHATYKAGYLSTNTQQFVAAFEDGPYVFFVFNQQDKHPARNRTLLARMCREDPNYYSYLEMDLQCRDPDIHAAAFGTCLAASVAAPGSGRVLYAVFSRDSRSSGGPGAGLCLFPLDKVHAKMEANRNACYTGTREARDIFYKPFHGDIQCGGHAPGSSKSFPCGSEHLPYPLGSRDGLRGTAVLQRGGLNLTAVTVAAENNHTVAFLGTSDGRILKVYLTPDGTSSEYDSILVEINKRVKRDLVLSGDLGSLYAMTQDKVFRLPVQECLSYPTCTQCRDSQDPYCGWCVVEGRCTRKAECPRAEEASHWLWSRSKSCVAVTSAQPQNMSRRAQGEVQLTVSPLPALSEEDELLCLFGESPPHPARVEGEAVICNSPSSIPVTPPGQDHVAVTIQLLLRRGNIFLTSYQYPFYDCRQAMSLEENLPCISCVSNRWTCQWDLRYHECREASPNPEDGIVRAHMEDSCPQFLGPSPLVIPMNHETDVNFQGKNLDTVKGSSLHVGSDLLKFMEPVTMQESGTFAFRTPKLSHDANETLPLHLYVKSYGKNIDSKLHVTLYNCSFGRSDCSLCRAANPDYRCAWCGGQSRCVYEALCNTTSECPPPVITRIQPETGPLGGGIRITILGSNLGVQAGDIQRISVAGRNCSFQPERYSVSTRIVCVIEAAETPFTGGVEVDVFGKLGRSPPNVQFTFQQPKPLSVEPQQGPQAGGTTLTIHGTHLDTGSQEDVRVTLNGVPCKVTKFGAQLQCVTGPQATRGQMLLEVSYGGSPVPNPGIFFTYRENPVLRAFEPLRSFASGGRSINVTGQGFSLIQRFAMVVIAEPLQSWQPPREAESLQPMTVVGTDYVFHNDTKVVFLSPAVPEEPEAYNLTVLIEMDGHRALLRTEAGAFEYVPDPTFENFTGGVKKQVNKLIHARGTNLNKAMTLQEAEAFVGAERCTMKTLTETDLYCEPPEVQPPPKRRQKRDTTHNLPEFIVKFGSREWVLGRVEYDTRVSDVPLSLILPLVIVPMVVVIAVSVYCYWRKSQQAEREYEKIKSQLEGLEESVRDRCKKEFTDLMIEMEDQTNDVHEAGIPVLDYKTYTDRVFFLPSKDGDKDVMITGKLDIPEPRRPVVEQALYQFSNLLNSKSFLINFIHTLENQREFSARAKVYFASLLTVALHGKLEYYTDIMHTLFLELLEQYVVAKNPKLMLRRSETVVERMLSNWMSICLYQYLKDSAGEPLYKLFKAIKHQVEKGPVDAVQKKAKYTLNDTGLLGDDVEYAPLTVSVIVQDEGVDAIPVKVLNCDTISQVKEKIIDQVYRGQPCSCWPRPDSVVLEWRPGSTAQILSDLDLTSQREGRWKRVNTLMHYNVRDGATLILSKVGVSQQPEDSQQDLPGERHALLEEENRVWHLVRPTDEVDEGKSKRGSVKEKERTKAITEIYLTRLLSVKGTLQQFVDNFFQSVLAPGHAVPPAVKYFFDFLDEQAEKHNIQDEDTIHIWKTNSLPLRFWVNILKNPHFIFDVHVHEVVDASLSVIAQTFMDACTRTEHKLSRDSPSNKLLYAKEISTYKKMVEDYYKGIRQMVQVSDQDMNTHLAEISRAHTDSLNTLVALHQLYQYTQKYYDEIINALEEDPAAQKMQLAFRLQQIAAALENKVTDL
inactive: [1] 0 | [2] 0.015 | [3] 0.009 | [4] 0.002 | [5] 0.027 | [6] 0.004 | [7] -0.107 | [8] 0.017 | [9] 0.054 | [10] 0.016 | [11] -0.033 | [12] -0.068 | [13] -0.014 | [14] -0.019 | [15] 0.031 | [16] -0.046 | [17] 0.027 | [18] -0.044 | [19] -0.004 | [20] 0.031

PMS2 (UniProt P54278)
inactive: [1] -0.001 | [2] -0.129 | [3] 0.03 | [4] 0.021 | [5] 0.103 | [6] 0.038 | [7] 0.089 | [8] 0.009 | [9] 0.02 | [10] 0.024 | [11] 0.016 | [12] 0.021 | [13] -0.038 | [14] -0.036 | [15] 0 | [16] -0.064 | [17] -0.014 | [18] -0.038 | [19] 0.021 | [20] 0.037

PUM1 isoform 3 (UniProt Q14671)
inactive: [1] 0.02 | [2] -0.033 | [3] -0.017 | [4] 0.017 | [5] -0.023 | [6] 0.008 | [7] 0 | [8] 0.031 | [9] 0.017 | [10] -0.014 | [11] 0.004 | [12] -0.036 | [13] 0.067 | [14] 0.021 | [15] -0.003 | [16] -0.151 | [17] 0.01 | [19] -0.067 | [20] -0.026
active: [18] -0.315

PCBP2 isoform 8 (UniProt Q15366)
inactive: [1] -0.01 | [2] -0.133 | [3] 0.022 | [4] 0 | [5] 0.079 | [6] 0.053 | [7] 0.108 | [8] -0.013 | [9] -0.085 | [10] -0.122 | [11] 0.022 | [12] -0.013 | [13] 0.001 | [14] 0.013 | [15] 0.04 | [16] 0.029 | [17] -0.026 | [18] -0.092 | [19] 0.082 | [20] 0.036

PPME1 isoform 4 (UniProt Q9Y570)
inactive: [1] 0.01 | [2] 0.024 | [3] 0.008 | [4] 0.024 | [5] 0.002 | [6] -0.001 | [7] -0.066 | [8] 0.031 | [9] 0.005 | [10] 0.002 | [11] -0.014 | [12] 0.009 | [13] 0.005 | [14] -0.014 | [15] 0.002 | [16] -0.002 | [17] 0.048 | [18] 0.026 | [19] 0.052 | [20] -0.006

PRKRA (UniProt O75569)
inactive: [1] 0.024 | [2] -0.254 | [3] 0.028 | [4] 0.02 | [5] -0.009 | [6] -0.001 | [7] 0.146 | [8] -0.019 | [9] -0.004 | [10] -0.006 | [11] 0.01 | [12] -0.003 | [13] -0.021 | [14] -0.017 | [15] 0 | [16] -0.094 | [17] -0.005 | [18] -0.01 | [19] -0.003 | [20] 0.032

PI4KB (UniProt Q9UBF8)
inactive: [1] 0.005 | [2] -0.032 | [3] 0.228 | [4] 0.094 | [5] 0.056 | [6] 0.081 | [7] -0.069 | [8] -0.001 | [9] -0.097 | [10] 0 | [11] 0.02 | [12] 0.031 | [13] -0.011 | [14] -0.01 | [15] 0.005 | [16] 0.011 | [17] -0.02 | [18] 0.055 | [19] -0.073 | [20] 0.014

PICALM (UniProt Q13492)
inactive: [1] -0.021 | [2] 0.029 | [3] -0.032 | [4] -0.037 | [5] -0.033 | [6] 0.042 | [7] 0.014 | [8] 0.008 | [9] 0.017 | [10] 0.008 | [11] 0.012 | [12] 0.001 | [13] 0.024 | [14] 0.052 | [15] 0.012 | [16] 0.022 | [17] 0.013 | [18] 0.028 | [19] -0.055 | [20] -0.007

PYCR2 (UniProt Q96C36)
inactive: [1] -0.052 | [2] 0.041 | [3] 0.004 | [4] 0.001 | [5] 0.011 | [6] -0.005 | [7] -0.038 | [8] 0.013 | [9] -0.001 | [10] -0.005 | [11] -0.029 | [12] -0.021 | [13] 0.026 | [14] 0.021 | [15] -0.004 | [16] 0.01 | [17] 0.001 | [18] -0.012 | [19] 0.034 | [20] -0.01

PDAP1 (UniProt Q13442)
Chain of UniProt Q13442 (Q13442 whole entry, looked up): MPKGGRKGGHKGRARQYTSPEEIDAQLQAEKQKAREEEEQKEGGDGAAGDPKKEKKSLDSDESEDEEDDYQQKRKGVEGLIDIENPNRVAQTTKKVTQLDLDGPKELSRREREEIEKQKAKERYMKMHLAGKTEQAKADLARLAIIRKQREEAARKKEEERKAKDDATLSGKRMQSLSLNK
active: [14] -0.232
inactive: [1] -0.074 | [2] 0.063 | [3] 0.004 | [4] -0.012 | [5] 0.109 | [6] -0.038 | [7] -0.017 | [8] 0.006 | [9] 0.018 | [10] -0.029 | [11] -0.004 | [12] 0.03 | [13] 0.043 | [15] -0.043 | [16] 0.135 | [17] -0.026 | [18] -0.03 | [19] 0.006 | [20] 0.089

PTPN7 isoform 3 (UniProt P35236)
Chain of UniProt P35236 (P35236 whole entry, looked up): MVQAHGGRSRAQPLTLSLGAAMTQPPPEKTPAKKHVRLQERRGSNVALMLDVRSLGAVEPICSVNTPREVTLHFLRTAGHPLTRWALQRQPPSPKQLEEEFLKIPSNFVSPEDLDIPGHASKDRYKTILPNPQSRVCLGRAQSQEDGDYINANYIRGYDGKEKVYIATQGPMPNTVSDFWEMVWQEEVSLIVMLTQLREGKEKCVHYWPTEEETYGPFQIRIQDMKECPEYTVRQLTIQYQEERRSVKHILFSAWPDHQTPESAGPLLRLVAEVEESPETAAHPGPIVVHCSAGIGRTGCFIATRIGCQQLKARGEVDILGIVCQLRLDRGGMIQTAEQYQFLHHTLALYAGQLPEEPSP
inactive: [1] -0.082 | [2] -0.138 | [3] 0.057 | [4] 0.017 | [5] 0.038 | [6] -0.051 | [7] 0.122 | [8] 0.021 | [9] -0.023 | [10] -0.025 | [11] -0.025 | [12] -0.04 | [13] 0.043 | [14] -0.028 | [15] -0.006 | [16] 0.056 | [17] 0 | [18] 0.007 | [19] 0.036 | [20] 0.115

PFKP (UniProt Q01813)
Chain of UniProt Q01813 (Q01813 whole entry, looked up): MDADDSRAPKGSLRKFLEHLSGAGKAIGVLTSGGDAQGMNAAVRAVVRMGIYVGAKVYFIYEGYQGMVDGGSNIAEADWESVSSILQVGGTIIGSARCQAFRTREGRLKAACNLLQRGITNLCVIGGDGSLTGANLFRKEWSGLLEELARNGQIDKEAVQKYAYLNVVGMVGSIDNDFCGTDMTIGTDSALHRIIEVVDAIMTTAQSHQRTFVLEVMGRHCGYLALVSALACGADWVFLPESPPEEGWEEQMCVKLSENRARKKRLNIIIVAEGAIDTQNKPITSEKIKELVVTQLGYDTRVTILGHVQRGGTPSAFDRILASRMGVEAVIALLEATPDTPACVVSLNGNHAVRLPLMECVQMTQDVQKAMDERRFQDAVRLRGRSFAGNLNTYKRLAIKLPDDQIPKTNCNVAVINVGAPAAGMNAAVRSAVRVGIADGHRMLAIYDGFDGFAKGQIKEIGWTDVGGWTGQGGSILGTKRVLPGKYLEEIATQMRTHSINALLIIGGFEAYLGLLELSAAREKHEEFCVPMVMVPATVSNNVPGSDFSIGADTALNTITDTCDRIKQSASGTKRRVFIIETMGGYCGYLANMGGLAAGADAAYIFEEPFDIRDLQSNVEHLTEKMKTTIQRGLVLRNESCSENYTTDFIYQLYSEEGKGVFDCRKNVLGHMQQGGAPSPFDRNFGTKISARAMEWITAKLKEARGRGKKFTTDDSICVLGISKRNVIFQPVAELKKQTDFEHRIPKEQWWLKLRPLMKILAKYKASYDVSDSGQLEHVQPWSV
inactive: [1] 0.019 | [2] 0.031 | [3] 0.029 | [4] -0.009 | [5] -0.016 | [6] -0.041 | [7] -0.001 | [8] -0.004 | [9] 0.009 | [10] -0.006 | [11] -0.011 | [12] -0.014 | [13] 0.014 | [14] 0.033 | [15] -0.02 | [16] -0.034 | [17] -0.012 | [18] -0.015 | [19] 0.005 | [20] -0.012

PDXDC1 (UniProt Q6P996)
Chain of UniProt Q6P996 (Q6P996 whole entry, looked up): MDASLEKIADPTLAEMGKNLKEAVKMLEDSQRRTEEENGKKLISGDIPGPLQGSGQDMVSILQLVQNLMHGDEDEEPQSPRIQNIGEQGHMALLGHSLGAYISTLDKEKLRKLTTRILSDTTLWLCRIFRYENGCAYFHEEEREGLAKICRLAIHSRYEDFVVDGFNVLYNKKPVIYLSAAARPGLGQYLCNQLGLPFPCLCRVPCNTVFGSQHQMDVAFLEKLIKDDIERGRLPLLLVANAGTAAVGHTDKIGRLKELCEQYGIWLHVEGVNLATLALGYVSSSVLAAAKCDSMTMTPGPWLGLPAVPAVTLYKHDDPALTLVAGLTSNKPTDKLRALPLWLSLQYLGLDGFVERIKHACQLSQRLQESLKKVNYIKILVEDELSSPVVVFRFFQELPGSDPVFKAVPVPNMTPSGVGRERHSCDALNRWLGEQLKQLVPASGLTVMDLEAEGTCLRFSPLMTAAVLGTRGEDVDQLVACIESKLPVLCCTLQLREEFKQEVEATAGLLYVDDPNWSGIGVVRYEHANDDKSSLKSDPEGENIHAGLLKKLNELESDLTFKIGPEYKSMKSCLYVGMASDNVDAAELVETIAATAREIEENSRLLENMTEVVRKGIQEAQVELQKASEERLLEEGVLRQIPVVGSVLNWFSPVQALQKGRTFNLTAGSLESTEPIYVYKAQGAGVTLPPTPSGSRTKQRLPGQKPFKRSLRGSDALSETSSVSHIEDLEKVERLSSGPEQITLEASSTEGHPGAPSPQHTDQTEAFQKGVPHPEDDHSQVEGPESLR
inactive: [1] -0.005 | [2] -0.065 | [3] -0.007 | [4] 0.034 | [5] 0.088 | [6] 0.058 | [7] 0.085 | [8] 0.049 | [9] -0.006 | [10] 0.032 | [11] -0.025 | [12] -0.019 | [13] -0.056 | [14] -0.011 | [15] 0.019 | [16] 0 | [17] 0.01 | [18] 0.007 | [19] -0.128 | [20] 0.062

PFKFB3 isoform 4 (UniProt Q16875)
Chain of UniProt Q16875 (Q16875 whole entry, looked up): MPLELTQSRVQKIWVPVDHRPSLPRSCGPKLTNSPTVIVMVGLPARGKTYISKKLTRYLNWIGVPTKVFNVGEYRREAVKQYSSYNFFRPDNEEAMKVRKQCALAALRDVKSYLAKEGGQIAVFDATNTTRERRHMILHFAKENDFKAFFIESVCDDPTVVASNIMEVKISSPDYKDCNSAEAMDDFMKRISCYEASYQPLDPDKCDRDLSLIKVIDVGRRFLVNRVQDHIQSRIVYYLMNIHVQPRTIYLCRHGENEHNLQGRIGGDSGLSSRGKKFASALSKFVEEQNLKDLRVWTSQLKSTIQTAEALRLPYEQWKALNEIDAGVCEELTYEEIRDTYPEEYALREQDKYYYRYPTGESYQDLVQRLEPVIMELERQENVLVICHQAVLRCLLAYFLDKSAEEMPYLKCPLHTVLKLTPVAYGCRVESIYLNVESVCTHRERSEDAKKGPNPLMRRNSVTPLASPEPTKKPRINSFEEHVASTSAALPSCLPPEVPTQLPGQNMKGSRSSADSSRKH
inactive: [1] -0.012 | [2] -0.05 | [3] 0.058 | [4] -0.006 | [5] 0.012 | [6] 0.041 | [7] -0.137 | [8] -0.01 | [9] 0 | [10] -0.01 | [11] -0.228 | [12] -0.057 | [13] -0.021 | [14] 0.004 | [15] -0.009 | [16] -0.006 | [17] -0.003 | [18] 0.007 | [19] -0.03 | [20] 0.007
